From PubChem BioAssay (NCATS)
Inconclusive results are not listed. Where a call stands in place of a potency, no number is given. The source made the active and inactive calls. Unless noted, the call rests on the fitted dose curve; in most records, active means well fitted curve in the direction sought with a large enough effect; inconclusive means small, poorly fitted or top-dose-only effect, or another doubt; inactive means no such curve, though single readings can be large; an effect the other way counts as inactive or inconclusive.

Key:
[1] = test system: Zika virus NS2B-NS3 protease (linked construct); assay: Primary screen NINDS Rhodamine qHTS for Zika virus inhibitors (AID 1347160); further: nearly all actives have a fitted effect of over 55% in size; further: potency means the concentration at half of the fitted maximal effect
In short: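 Enzyme (25 nM, linked NS2B-NS3) was preincubated 15 min with compound in 10 mM Tris-HCl pH 8.0, 0.01% Tween 20. Rhodamine110 substrate (1.5 microM) was then added and fluorescence read at start and after 15 min.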

[2] = test system: NAD(P)H diaphorase (Clostridium kluyveri); assay: Diaphorse counterscreen qHTS: Assay Interference Panel against the NCATS CANVASS Library (AID 1347362)
In short: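 Clostridium kluyveri diaphorase in PBS + 0.01% Tween-20 preincubated 15 min with compounds. Resazurin and NADH then added for 5 min at room temperature in the dark; resorufin fluorescence read (ex 525, em 598).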

[3] = qHTS for ATAD5 Antagonist screened against the NCATS CANVASS Library (AID 1347370); further: nearly all actives have a fitted effect of over 65% in size; further: potency means the concentration at half of the fitted maximal effect
In short: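 Compounds (11-point) co-dosed with 10 µM 5-FUrd for 16 h at 37 °C onto HEK293T-ATAD5 luciferase reporter cells. Viability measured by CellTiter-Fluor fluorescence, then ATAD5 reporter signal by luminescence.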

[4] = qHTS for Antimalaria activity screened against the NCATS CANVASS Library (AID 1347380); further: nearly all actives have a fitted effect of over 40% in size; further: potency means the concentration at half of the fitted maximal effect
In short: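 SYBR Green fluorescence at 485/535 nm was read 18 hr after lysis. This followed a 72 hr incubation at 37C in 5% O2, 5% CO2 of Dd2-infected erythrocytes (0.3% parasitemia, 2.5% final hematocrit) with compounds titrated over 11 concentrations.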

[5] = qHTS for Activators of p53 Stress Response Pathway screened against the NCATS CANVASS Library (AID 1347388)
In short: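 p53RE-bla HCT-116 cells (4000/well) were pre-incubated for 5 h, then treated with compound (11 points) for 16 h at 37C. After 2 h with CCF4, the 460/530 nm ratio gave reporter activation; CellTiter-Glo measured viability.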

[6] = Secretion counterscreen for inhibitors of the SERCaMP assay screened against the NCATS CANVASS Library (AID 1347390);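 further: light from luciferase secreted into medium read as a measure of general secretion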; further: potency means the concentration at half of the fitted maximal effect
In short: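 Luminescence from constitutively secreted GLuc in SH-SY5Y-GLuc STOP cells, read after coelenterazine addition, served as read-out. Compounds tested 0.001 - 77 uM for 20 h at 37C; Brefeldin A as positive control.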

[7] = Confirmatory screen NINDS Rhodamine qHTS for Zika virus inhibitors (AID 1347161); further: nearly all actives have a fitted effect of over 60% in size; further: potency means the concentration at half of the fitted maximal effect
In short: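 Purified linked NS2B-NS3 protease (NS2B hydrophilic domain joined to NS3 protease by flexible linker), 25 nM in 10 mM Tris-HCl pH 8.0, 0.01% Tween 20. Compounds titrated, 15 min preincubation at room temperature; 1.5 microM Rhodamine110 substrate, FITC fluorescence change over 15 min.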

[8] = OV-KATE Cancer Cell Toxicity qHTS against the NCATS CANVASS Library (AID 1347345)
In short: (§1)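 Viability read-out: CellTiter-Glo luminescence after 72 h compound exposure at 37 °C/5% CO2. Cells plated at 1000/well, 4 h pre-incubation; 11-point titration. Bortezomib served as control.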

[9] = UWB1.289 Cancer Cell Toxicity qHTS against the NCATS CANVASS Library (AID 1347347); further: nearly all actives have a fitted effect of over 60% in size; further: potency means the concentration at half of the fitted maximal effect
In short: as §1

[10] = U-118MG Cancer Cell Toxicity qHTS against the NCATS CANVASS Library (AID 1347351); further: series mostly up to about 38 µM
In short: as §1

[11] = test system: Zika virus NS2B-NS3 protease (linked construct); assay: 384 well plate NINDS Rhodamine confirmatory qHTS for Zika virus inhibitors (AID 1347164);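 further: fluorescence from protease cleavage of Ac-LKRR-rhodamine 110 substrate; top concentration of the series differs between compounds; nearly all actives have a fitted effect of over 65% in size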
In short: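 Fluorescence read at ex 485 nm/em 538 nm, 25 min after adding 10 microM Ac-LKRR-Rd substrate at room temperature in the dark; signal normalized to no-enzyme and no-inhibitor controls. Enzyme final 5, 30 or 60 nM; compounds, ~15 min preincubation.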

[12] = qHTS to identify inhibitors of the type 1 interferon - major histocompatibility complex class I in skeletal muscle: primary screen against the NCATS Mechanism Interrogation Plate v5.0 (MIPE) Libary (AID 1347411); further: nearly all actives have a fitted effect of over 65% in size
In short: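 Luminescence from CRISPR HiBit-tagged endogenous HLA-B in human myoblasts reported MHC class I level after 24 h of IFN-beta (4 ng/ml) plus compound. Compounds ran as 11-point 1:3 series, top 46 uM final.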

[13] = target: Glutathione peroxidase 1 (Homo sapiens) (UniProt P07203); assay: Primary qHTS Assay for Inhibitors of Recombinant Selenoprotein Glutathione Peroxidase 1 (GPX1) (AID 1845191); further: nearly all actives have a fitted effect of over 65% in size
In short: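 GR-coupled readout: NADPH consumption tracked by fluorescence, ex 340/em 450 nm, at t=0 and after 15 min at RT. Final mix 10 nM GPX1, 1 mM GSH, 0.5 mM CHP, 0.5 mM NADPH, 100 nM GR, 0.01% BSA, following 30 min enzyme–compound preincubation.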

[14] = target: Phospholipid hydroperoxide glutathione peroxidase GPX4 (Homo sapiens) (UniProt P36969); assay: Primary qHTS Assay for Inhibitors of Recombinant Selenoprotein Glutathione Peroxidase 4 (GPX4) (AID 1845192); conditions: outcome: dose series up to 50 µM unless noted
In short: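 Steps: GPX4 plus compound, 30 min RT; add GR/GSH/NADPH master mix; start with cumene hydroperoxide; read 340/450 nm fluorescence at 0 and 15 min. Finals were 200 nM GPX4, 1 mM GSH, 0.5 mM CHP, 0.5 mM NADPH, 100 nM GR.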

[15] = qHTS drug screen for cell cycle checkpoint inhibitors in PARPi-resistant BRCA-mutant ovarian cancer cell lines. (AID 1963452; calls by dose curve); conditions: PEO1/OlaR viability, CellTiter-Glo luminescence, 96 h, stronger effect = lower value
In short: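 PEO1, PEO4 and PEO1/OlaR ovarian cancer cells, 600 per well, exposed 96 h at 37C to a dilution series. Viability read by CellTiter-Glo luminescence, normalized to DMSO and empty wells; activity summarized as Z-AUC.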

Glutathione peroxidase 1 (Homo sapiens), sequence (P07203 whole entry, looked up): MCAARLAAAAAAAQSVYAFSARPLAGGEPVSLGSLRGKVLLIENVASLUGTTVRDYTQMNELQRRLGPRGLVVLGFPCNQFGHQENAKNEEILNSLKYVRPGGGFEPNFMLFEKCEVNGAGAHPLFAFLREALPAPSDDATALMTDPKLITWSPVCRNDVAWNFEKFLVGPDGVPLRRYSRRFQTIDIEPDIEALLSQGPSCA
Phospholipid hydroperoxide glutathione peroxidase GPX4 (Homo sapiens), sequence (P36969 whole entry, looked up): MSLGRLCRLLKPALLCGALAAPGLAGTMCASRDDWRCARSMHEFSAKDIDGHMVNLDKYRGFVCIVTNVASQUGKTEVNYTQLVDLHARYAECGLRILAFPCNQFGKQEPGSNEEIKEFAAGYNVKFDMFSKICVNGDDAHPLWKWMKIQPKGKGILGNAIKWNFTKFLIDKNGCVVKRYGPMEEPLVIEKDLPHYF

Cc1cc(C)c(O)c(C(=O)CC2CC(=O)NC(=O)C2)c1
Potency [1]: inactive | Potency [2]: inactive | Potency [3]: 4.67 µM (active) | Potency [4]: 2.98 µM (active) | Potency [5]: inactive

CC(C)=CCC/C(C)=C/Cc1cc([C@@H]2CC(=O)c3c(cc(O)c(CC=C(C)C)c3O)O2)ccc1O
Potency [1]: 6.97 µM (active) | Potency [3]: inactive | Potency [4]: 16.7 µM (active) | Potency [5]: inactive | Potency [6]: inactive

CCOC(=O)c1ccc(CN(Cc2ccc(Br)cc2)S(=O)(=O)c2cccc(C(F)(F)F)c2)cc1
Potency [7]: inactive

COC(=O)c1cc2cc3c(c(O)c2c(=O)o1)OC1(CC3)CC2=C(O1)C(=O)c1c(O)c(OC)cc(OC)c1C2=O (centres undefined)
Potency [1]: 2.47 µM (active) | Potency [3]: inactive | Potency [4]: inactive

CN1CC[C@]23c4ccccc4N[C@H]1[C@]21CCN(C)[C@H]3Nc2ccccc21
Potency [8]: inactive | Potency [9]: inactive | Potency [10]: inactive | Potency [2]: inactive | Potency [4]: inactive | Potency [6]: inactive

C/C(=C\[C@H](C)C(=O)C[C@H](O)CC1CC(=O)NC(=O)C1)[C@@H]1OC(=O)CCCC/C=C/C[C@@H](O)[C@@H]1C
Potency [1]: inactive | Potency [2]: inactive | Potency [4]: 4.72 µM (active) | Potency [5]: inactive | Potency [6]: 12.2 µM (active)

CO/C=C/C(=O)c1cc2cnc3c(N)cc(=NC(=O)C(C)C)c([nH]1)c23
Potency [1]: 17.5 µM (active) | Potency [3]: 0.741 µM (active) | Potency [4]: inactive | Potency [6]: 1.72 µM (active)

C/C(=C\CC[C@@H](C)[C@H]1CC[C@]2(C)C3=CCC4C(C)(C)[C@@H](O)C[C@@H](O)[C@]4(C)C3[C@H](O)C[C@@]12C)CO (some centres undefined)
Potency [1]: 19.6 µM (active) | Potency [10]: inactive | Potency [3]: inactive | Potency [5]: inactive | Potency [6]: inactive

C=C1CCC2C(C)(C(=O)O)CCC(CC/C(C)=C/C(=O)NC(CCC(N)=O)C(=O)O)[C@@]2(C)C1 (some centres undefined)
Potency [8]: inactive | Potency [9]: inactive | Potency [10]: inactive | Potency [2]: inactive | Potency [5]: inactive | Potency [6]: inactive

CCC(=O)N[C@@H](C[C@H](C)C(Cl)(Cl)Cl)C(=O)N1C(=O)C=C(OC)[C@@H]1CC(C)C
Potency [1]: inactive | Potency [9]: inactive | Potency [10]: inactive | Potency [2]: inactive | Potency [3]: inactive | Potency [4]: inactive | Potency [6]: inactive

C/C1=C/[C@@H](C)[C@H](O)[C@@H](O)/C=C/CC/C=C/C(=O)O[C@@H]1[C@H](C)C(=O)/C=C/CC1CC(=O)NC(=O)C1
Potency [1]: inactive | Potency [2]: inactive | Potency [4]: inactive | Potency [5]: inactive

CC1=C2CC[C@]3(C)[C@H](CC=C4[C@@H]5CC(C)(C)CC[C@@H]5C(=O)[C@H](O)[C@]43C)[C@@]2(C)C=C(O)C1=O
Potency [1]: 39.2 µM (active) | Potency [9]: inactive | Potency [2]: inactive | Potency [6]: inactive

CC(C)=CCCC(C)(O)[C@H]1CC=C(C)C(O)C1 (some centres undefined)
Potency [8]: inactive | Potency [9]: inactive | Potency [10]: inactive | Potency [2]: inactive | Potency [6]: inactive

COC(=O)C1=C[C@]23C[C@@H](C)CC[C@@H]2[C@@]2(C)CC[C@@H](C(C)C)[C@@](O)(O3)[C@@H]12
Potency [1]: 44 µM (active) | Potency [10]: inactive

CC1c2cccc(O)c2C(O)=C2C(=O)C3(O)C(O)=C(C(N)=O)C(=O)C(N(C)C)C3C(O)C21 (centres undefined)
Potency [11]: inactive | Potency [12]: inactive

CCC(C)=C1OC(=O)[C@H](C)[C@H](O)[C@H](Cc2cccnc2)NC(=O)C(NC(=O)c2ncccc2O)C(C)OC1=O (some centres undefined)
Potency [8]: inactive | Potency [9]: inactive | Potency [10]: inactive | Potency [3]: inactive | Potency [4]: inactive | Potency [5]: inactive | Potency [6]: inactive

CN1CC[C@]2(c3cccc4c3N[C@H]3N(C)CC[C@@]43[C@]34CCN(C)[C@H]3Nc3ccccc34)c3ccccc3N[C@H]12
Potency [1]: inactive | Potency [9]: 18.8 µM (active) | Potency [3]: inactive | Potency [4]: 0.0375 µM (active) | Potency [6]: 19.3 µM (active)

CN(C)c1cc(NC(=O)CNC(C)(C)C)c(O)c2c1C[C@H]1C[C@H]3[C@H](N(C)C)C(=O)C(C(N)=O)=C(O)[C@]3(O)C(=O)C1=C2O
Potency [7]: 1.97 µM (active) | Potency [12]: inactive | Potency [13]: inactive | Potency [14]: inactive | Z-AUC [15]: 1.31 (inactive) | Z-AUC ([15]; measured here: PEO1 parental Z-AUC): 1.13 | Z-AUC ([15]; measured here: PEO4 Z-AUC): 1.05

COC(=O)[C@@]12Oc3cccc(O)c3C(O)=C1C(=O)C[C@H](C)[C@H]2O
Potency [8]: inactive | Potency [9]: inactive | Potency [10]: inactive | Potency [3]: inactive | Potency [4]: inactive | Potency [5]: inactive

COc1cc([C@@H]2c3cc4c(cc3C[C@@]3(O[C@@H]5O[C@H](CO)[C@@H](O)[C@H](O)[C@H]5O)COC(=O)[C@H]23)OCO4)cc(OC)c1OC
Potency [1]: 44 µM (active) | Potency [2]: inactive | Potency [3]: inactive | Potency [5]: inactive

C/C=C/[C@H]1[C@H]2C(=O)c3c(O)c(C)c(O)c(C)c3[C@]1(C(=O)O)C(=O)C=C2C
Potency [8]: inactive | Potency [9]: inactive | Potency [10]: inactive | Potency [4]: inactive

C[C@@]12CCC[C@@](C)(C(=O)O)[C@H]1C[C@@H](O)[C@@]13C[C@@H](CC[C@@H]21)[C@](C)(O)C3
Potency [8]: inactive | Potency [9]: inactive | Potency [10]: inactive | Potency [3]: inactive | Potency [4]: inactive | Potency [5]: inactive | Potency [6]: inactive

CCC(=O)N[C@@H](C[C@H](C)C(Cl)(Cl)Cl)C(=O)N1C(=O)C=C(OC)[C@@H]1C[C@H](C)CCl
Potency [1]: inactive | Potency [2]: inactive | Potency [3]: inactive | Potency [4]: inactive

COC12OC1(C13OC1(OC)C(=O)c1cc4cc(C)oc(=O)c4c(O)c1C3O)C(O)c1c(cc3cc(C)oc(=O)c3c1O)C2=O (centres undefined)
Potency [1]: 3.11 µM (active) | Potency [9]: inactive | Potency [10]: inactive | Potency [2]: inactive | Potency [3]: inactive | Potency [6]: inactive
